Assay results published in PubChem BioAssay.
A number with no mark means an inactive call.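 How the source made its calls: active means inhibition at or above 50% at 10 µM; inactive means inhibition below 50%.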

Assay: inhibitors of Sendai virus-induced IRF3 signaling, primary screen, TLR/RLR signaling modifier project, cell-based, Sendai virus stimulus, luciferase, 10K MLSCN set (AID 602276);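 further: firefly luciferase from ISG56 promoter only with Renilla not read in this screen; 0% = Sendai virus plus DMSO and 100% = medium plus DMSO without virus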
Conditions: HEK293 RL24 IRF3 luciferase reporter, at 10 µM, hits give high values

Point of comparison: `Cc1nnc(C)c2c(C)n(-c3ccc(Br)cc3)c(C)c12`, inhibition 18%. Against it:
- CC(=O)Nc1ccc(Oc2cc(C#N)c(C#N)cc2N2CCCCCC2)cc1 — lower, 13.8%
- COc1ccc2cnn(-c3ccccc3)c(=O)c2c1OC — lower, -4.11%
- COC(=O)c1[nH]c2ccccc2c1NC(=O)CN1CCC(C(N)=O)(N2CCCCC2)CC1 — higher, 20.8%
- CCOC(=O)CSc1nc2cc(C(=O)NCc3ccco3)ccc2c(=O)n1-c1ccc(F)cc1 — lower, -7.4%
- CSc1nnc2c3ccccc3n(Cc3ccccc3)c2n1 — higher, 19.7%
- O=C(c1cccs1)c1cn(CC(=O)N2CCc3ccccc3C2)c2ccccc12 — lower, 11.1%
- Cc1ccccc1CN1CCN(CC(=O)NCc2ccco2)C1=O — higher, 23.3%
- Cc1ccc(CC23CN4CCN(CC(C4)C2O)C3)c(C)c1 (stereo not given) — higher, 18.9%
- C[C@H](NC(=O)Nc1ccccc1F)C(=O)O — lower, 14.6%
- COc1cc(-c2c(C#N)c(N)nc3c2CCCC3)cc(OC)c1OC — higher, 20%
- Cc1ccc(S(=O)(=O)N2CCCC2C(=O)OCc2ccco2)cc1 (stereo not given) — lower, -9.42%
- COC(=O)c1ccc(CN(c2ccccc2OC)S(=O)(=O)c2cccs2)o1 — lower, 3.68%
- CCOc1ccc(C(c2nnnn2Cc2ccccc2)N2CCN(C(=O)c3ccco3)CC2)cc1 (stereo not given) — lower, -3.47%
- CCOC(=O)Cc1nnc(NC(=O)CSc2nnc3c4ccccc4n(C(C)C)c3n2)s1 — the same, 18%
- O=C(NC1CCCC1)c1cc(-c2cccs2)on1 — lower, -40.4%
- Cc1ccc(-c2c3c(=O)n(C)c(=O)n(C)c3cn2CCCN2CCOCC2)cc1 — lower, 10.9%
- O=C(CCCn1c(=O)c2sccc2n(CC(=O)NCc2ccco2)c1=O)NCc1ccco1 — lower, 13.9%
- CCOc1ccc2nc(NC(=O)C(NS(=O)(=O)c3cccs3)C(C)C)sc2c1 (stereo not given) — higher, 18.1%
- Cc1cc(NC(=O)COC(=O)c2cccc(S(=O)(=O)N3CCOCC3)c2)no1 — lower, 12.1%
- Cc1nc2sc(C(c3cccc(F)c3)N3CCN(C(=O)c4ccco4)CC3)c(O)n2n1 (stereo not given) — lower, -14.2%
- O=C(O)C1CC(=O)N(c2ccc(OCc3c(F)cccc3Cl)cc2)C1 (stereo not given) — lower, 4.5%
- N#C/C(C(=O)N1CCOCC1)=C1/SC=C(c2ccccc2)N1c1ccccc1 — lower, 12.4%
- CCCC(C)C1C(C#N)=C(N)Oc2cc(C)oc(=O)c21 (stereo not given) — higher, 18.1%
- Cc1cc(NC(=O)c2ccccc2Oc2ccccc2)no1 — lower, 12.4%
- CC(C)(C)c1cc(C(=S)N2CCN(CCO)CC2)cc(C(C)(C)C)c1O — higher, 24.4%
- CCC(C)NC(=O)C1CCCN(S(=O)(=O)c2ccc(-n3cnnn3)cc2)C1 (stereo not given) — lower, -2.34%
- CC1(C)C2CCC1(CS(=O)(=O)NCc1ccc(C(=O)O)cc1)C(=O)C2 (stereo not given) — higher, 36.1%
- Cc1nnc(NC(=O)Nc2cccc(Cl)c2)s1 — lower, -25%
- O=C(CN1CCOCC1)N1CCN(C(=O)CN2CCOCC2)CC1 — lower, 12.4%
- COc1ccc2c(c1OC)C(=O)OC2Nn1cncn1 (stereo not given) — lower, 15.9%
- N#Cc1cnc(SCC(=O)Nc2ccccc2C(F)(F)F)nc1N — lower, 14%
- O=C(NCc1ccco1)C1CC(=O)N(c2ccc(F)cc2)C1 (stereo not given) — lower, 3.07%
- CCOC(=O)C1CCCN(c2nc3ccccc3nc2C(C#N)C(=O)NCc2ccccc2)C1 (stereo not given) — lower, 7.48%
- CCOc1cc(C)c(Cl)cc1S(=O)(=O)N(C)C — higher, 20.4%
- Cc1c(C(=O)O)oc2ccc(S(=O)(=O)NCCC3=CCCCC3)cc12 — lower, 3.33%
- CCOC(=O)CSC1=Nc2ccccc2C2=NC(CC(=O)NCc3ccc(OC)cc3)C(=O)N12 (stereo not given) — lower, 10.6%
- COc1ccc(C(F)(F)F)cc1NC(=O)c1nc2nc(C)cc(C(F)F)n2n1 — lower, 5.86%
- CCSc1nc2c(c(=O)n(C)c(=O)n2C)n1Cc1ccc(Cl)cc1 — lower, 11.8%
- O=C(COC(=O)c1ccco1)NCc1cccs1 — lower, 5.62%
